# Screening data deposited in PubChem BioAssay by National Center for Advancing Translational Sciences (NCATS).
# TRb SRC2 PPI = disrupts binding of human TR beta to SRC2; TRbeta-SRC2 peptide binding, fluorescence polarization; receptor liganded with 1 µM T3; Potency, µM (series often up to 106 µM), for inactives: top-dose activity change, negative = inhibition, hits mostly inhibitors; 280,000 tested, 0.065% active; AID 1469;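 note: potency is the fitted concentration of half-maximal effect; plate controls were bound peptide for no effect and peptide without receptor for full effect; nearly all actives have a fitted effect of over 50% in size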
#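 Fluorescence polarization of 20 nM Texas Red SRC2 peptide with 0.6 uM human TRb ligand-binding domain, in Tris buffer with 1uM T3 and 5% DMSO. Incubated 5 hr ambient; normalized to unbound and bound controls.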
# Menin MLL FP FL = menin-MLL binding inhibition, fluorescein peptide; FP activity change, % at 61.4 µM; 290,000 tested, under 10 active; Fluorescence polarization, fluorescein-MLL peptide displacement from menin; active = well fitted curve in the direction sought with a large enough effect in the polarisation, not every such curve was filed as active; inconclusive = small, poorly fitted or top-dose-only effect, or effect the other way, or a change in a side signal; inactive = no such curve, though single readings can be large or run the other way; the % refers to the polarisation; note: % of control where 0% means no effect
# TR SRC2 fluor cs = counter-screen for TRb-SRC2 inhibitors: fluorescence interference; AID 1479; TRb/SRC2 Texas Red total fluorescence interference; 280,000 tested, 0.29% active; Potency, µM (top dose mostly 106 µM), without a hit: top-dose fluorescence change, negative = quenching; active = well fitted curve in either direction with a large enough effect; inconclusive = small, poorly fitted or top-dose-only effect; note: potency is the fitted concentration of half-maximal effect; % is set by controls: 0 for no effect and ±100 for the full control effect
#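 Human TRb ligand-binding domain at 0.6 uM with 20 nM Texas Red SRC2 peptide in Tris buffer containing 1 uM T3 and 5% DMSO, incubated with compound 5 h at ambient temperature. Total fluorescence (555/632 nm) calculated as parallel + 2 × perpendicular.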
# Menin-MLL TR inh = menin-MLL binding inhibition, Texas Red mutant peptide | O00255 | Menin + Texas Red MLL mutant peptide, fluorescence polarization | Potency, µM (titrated, usually from 61.6 µM), inactives show top-dose FP activity change, negative = inhibition, hits mostly inhibitors | 270,000 tested, 0.23% active | AID 1768; active = well fitted inhibition curve with a large enough effect in the polarisation, with a control signal flat, not every such curve was filed as active; inconclusive = small, poorly fitted or top-dose-only effect, or effect the other way, or a change in a side signal; inactive = no such curve, though single readings can be large or run the other way; the % refers to the polarisation; note: potency is the fitted concentration of half-maximal effect; % of control where 0% means no effect
# Target sequence (O00255 whole entry, looked up): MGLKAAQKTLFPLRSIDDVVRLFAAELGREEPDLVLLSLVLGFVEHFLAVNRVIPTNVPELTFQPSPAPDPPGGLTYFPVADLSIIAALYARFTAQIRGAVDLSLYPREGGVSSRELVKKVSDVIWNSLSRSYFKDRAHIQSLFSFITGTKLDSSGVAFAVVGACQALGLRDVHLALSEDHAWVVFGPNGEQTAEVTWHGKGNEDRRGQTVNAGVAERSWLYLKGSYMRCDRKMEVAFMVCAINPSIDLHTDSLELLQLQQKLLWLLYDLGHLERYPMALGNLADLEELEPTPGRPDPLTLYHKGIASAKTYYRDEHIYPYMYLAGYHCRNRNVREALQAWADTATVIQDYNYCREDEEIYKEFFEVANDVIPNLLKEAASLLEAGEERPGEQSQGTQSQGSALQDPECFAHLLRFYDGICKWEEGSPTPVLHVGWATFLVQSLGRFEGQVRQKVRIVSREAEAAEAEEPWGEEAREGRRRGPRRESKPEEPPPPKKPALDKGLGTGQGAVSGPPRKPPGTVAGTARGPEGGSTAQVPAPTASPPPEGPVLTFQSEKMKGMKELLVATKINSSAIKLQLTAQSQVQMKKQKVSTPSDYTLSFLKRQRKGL
# RGS12 GoLoco inh = inhibitors of human Gai1-RGS12 GoLoco interaction (red fluorophore) | P63096 | Gai1:RGS12 GoLoco peptide FP, rhodamine, 10 min | Potency, µM (series often up to 61.6 µM), inactives show at the highest dose activity, negative = inhibition, actives largely listed as inhibitors | 230,000 tested, 0.44% active | AID 880; active = well fitted inhibition curve with a large enough effect, not every such curve was filed as active; inactive = no such curve, though single readings can be large or run the other way; note: potency is the fitted concentration of half-maximal effect; % is set by controls: 0 for no effect and ±100 for the full control effect; nearly all actives have a fitted effect of over 30% in size
# CXXC DNA block = MLL CXXC-DNA interaction inhibition; 290,000 tested, 0.037% active; Q03164; AID 2662; MLL-CXXC / FITC-HOXA9 DNA fluorescence polarization; Potency, µM (highest dose often 115 µM), inactives show top-dose activity change, negative = inhibition, most hits filed as inhibitors; active = well fitted inhibition curve with a large enough effect in the polarisation, with a control signal flat, not every such curve was filed as active; inconclusive = small, poorly fitted or top-dose-only effect, or effect the other way, or a change in a side signal; inactive = no such curve, though single readings can be large or run the other way; the % refers to the polarisation; note: potency is the fitted concentration of half-maximal effect
#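 Fluorescence polarization: 7 uM MLL-CXXC (stock) preincubated 5 min with compounds, then 50 nM fluorescein-HOX-A9 DNA (stock) added; 30 min ambient. Buffer 50 mM Tris-HCl pH 7.5, 50 mM NaCl, 1 mM DTT, 0.05% BSA.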
# MLL CXXC FP-Fl = disrupts human MLL CXXC domain binding to DNA; shares compounds with CXXC DNA block; MLL CXXC-DNA binding, fluorescein FP; Potency, µM (highest dose often 345 µM), for the others: at the top dose activity change, negative = inhibition, most hits filed as inhibitors; 200 tested, 70% active; note: potency is the fitted concentration of half-maximal effect; nearly all actives have a fitted effect of over 80% in size
# MLL CXXC TxRed = MLL CXXC-DNA interaction inhibition, Texas Red FP | 200 tested, 40% active | AID 624161 | MLL CXXC-DNA binding, Texas Red fluorescence polarization | shares compounds with CXXC DNA block | Potency, µM (series often up to 345 µM), without a hit: at the top dose activity change, negative = inhibition, usual class: inhibitors; note: potency is the fitted concentration of half-maximal effect; % is set by controls: 0 for no effect and ±100 for the full control effect; nearly all actives have a fitted effect of over 75% in size
# MLL CXXC HTRF = inhibitors of human MLL CXXC domain-DNA interaction, HTRF format. shares compounds with CXXC DNA block. MLL CXXC-DNA binding, HTRF, biochemical. Potency, µM (top dose mostly 172 µM), without a hit: at the top dose activity change, negative = inhibition, most hits filed as inhibitors. 210 tested, 30% active. AID 624162; note: % is set by controls: 0 for no effect and ±100 for the full control effect; nearly all actives have a fitted effect of over 80% in size
# An asterisk follows results filed as active; i = inactive; ? = inconclusive; · = no result given; [ ] = another dose, or the depositor's remark. Hits are enriched below; roughly 0.5% of the tested compounds scored in any of these assays. Unless noted, calls come from the whole dose curve; as a rule, active = well fitted curve in the direction sought with a large enough effect; inconclusive = small, poorly fitted or top-dose-only effect, or another doubt; inactive = no such curve, though single readings can be large; an effect the other way counts as inactive or inconclusive.
SMILES,TRb SRC2 PPI,Menin MLL FP FL,TR SRC2 fluor cs,Menin-MLL TR inh,RGS12 GoLoco inh,CXXC DNA block,MLL CXXC FP-Fl,MLL CXXC TxRed,MLL CXXC HTRF
O=c1c(-c2ccc(O)cc2)coc2cc(O[C@@H]3O[C@H](CO)[C@H](O)[C@H](O)[C@H]3O)ccc12,-3.2%,2.1,-0.7%,2.8%,·,·,·,·,·
COc1ccc2c(c1)O[C@@H](c1ccc3c(c1)OCO3)[C@H](OC(=O)NS(=O)(=O)c1ccc(C)cc1)C2=O,1.9%,0.6,-2.2%,11.1%,5.5%,·,·,·,·
Cc1ccc(O)c(NC(=O)c2ccc(Br)c(S(=O)(=O)N3CCCCC3)c2)c1,-11.4%,·,?,·,·,·,·,·,·
Cn1c(=O)[nH]c(=O)n(C2CCCCC2)c1=O,-3.0%[201 µM],·,0.4%[201 µM],·,·,·,·,·,·
O=C(COc1ccc(F)cc1)N(c1ccccn1)C1CCCCC1,0.3%,4.6,-0.1%,-0.2%,0.6%,-6.0%,·,·,·
CCOC(=O)c1c(CSc2ccc(C)cc2)n(C)c2cc(Br)c(O)c(CN(C)C)c12,1.0%,2.6,-3.3%,?,-5.8%,-0.6%,·,·,·
OC1OC[C@H](O)[C@@H](O)[C@H]1O (some centres undefined),1.9%,0.7,-3.5%,6.1%,·,·,·,·,·
COc1ccc(-c2nnc3n2N=C(c2ccc(OC)cc2OC)CS3)cc1,-2.5%,4.6,-0.3%,-6.1%,·,·,·,·,·
C[N+](C)(C)CCN(Cc1cccs1)c1ccccn1,·,·,·,·,2.3%[14.2 µM],·,·,·,·
COc1ccc2c(c1)Cc1sc(NC(=O)c3ccccc3)nc1-2,2.7%,1.1,-0.6%,?,3.7%,15.1%,·,·,·
COc1ccc(-c2cc(C(F)(F)F)n3nc(C(=O)Nc4cc(C(F)(F)F)ccc4Cl)cc3n2)cc1OC,8.5%,·,5.3%,·,·,·,·,·,·
Cc1c(C(=O)Nc2cccc(C#N)c2)sc2nc3n(c(=O)c12)CCCCC3,-0.2%,·,7.0%,·,·,·,·,·,·
Cc1cc2ccccc2n1CCNC(=O)c1ccc(Br)cc1,-1.4%,·,-1.9%,·,·,·,·,·,·
Cc1ccc2onc(CC(=O)N3CCN(c4cc(Cl)ccc4C)CC3)c2c1,-27.4%,·,?,·,·,·,·,·,·
CC(=O)Oc1ccc2c(c1)Oc1cc(OC(C)=O)ccc1C21OC(=O)c2ccccc21,-11.5%,?,-68.0%,?,-3.0%,?,0.0225µM*,34.1%,3.0%
CSC1=NCCCN1C(=O)c1c(-c2ccccc2Cl)noc1C,-1.6%,-2.8,0.7%,·,3.1%,?,?,24.9%,-4.7%
Nc1cc(C(=O)O)c(N)c2c1C(=O)c1ccccc1C2=O,39.8µM*,?,44.7µM*[fluorescent],·,-11.0%,31.6µM*,113µM*,40µM*,149.7%
Fc1ccccc1-c1nc2ccccc2[nH]1,-4.8%[53 µM],-1.4,0.2%[53 µM],1.7%,16.1%,3.8%,·,·,·
Cc1ccc2cc(N)ccc2n1,-2.6%,-7.3,-0.9%,2.3%,19.2%,-8.6%,·,·,·
Cn1nc(-c2ccc(Cl)cc2)nc2c(=O)n(C)c(=O)nc1-2,?,?,-6.1%,?,-8.3%,31.6µM*,142µM*,?,48.2%
Nc1c(C(=O)c2ccccc2)sc2snc(SCC(=O)c3ccccc3)c12,-2.6%,?,-9.8%,?,12.0%,?,i,-4.8%,11.3%
Cc1ccc(Cn2cc(CCC(=O)NC3CCC(C)CC3)c3ccccc32)cc1 (centres undefined),6.9%,·,-0.5%,·,·,·,·,·,·
CCCCC1OC2(C)OC(=N)C1(C#N)C(C#N)(C#N)C2c1ccccc1 (centres undefined),-15.5%,?,11.4%,-26.8%,-17.3%,22.4µM*,28.3µM*,?,-5.3%
NS(=O)(=O)c1ccc(NC2=CC(=O)C(=O)c3ccccc32)cc1,·,-5.4,·,?,·,?,?,?,107.8%
CCOC(=O)/C(=C/C=C1\Sc2cc(OCC)c(OCC)cc2N1CC)C(C)=O,-8.8%,?,16.3%,-23.1%,148.9%,?,0.565µM*,?,61.2%
SMILES,TRb SRC2 PPI,Menin MLL FP FL,TR SRC2 fluor cs,Menin-MLL TR inh,RGS12 GoLoco inh,CXXC DNA block,MLL CXXC FP-Fl,MLL CXXC TxRed,MLL CXXC HTRF
COc1ccccc1/C=C1/C(=O)ON=C1C,·,-6.5,·,-2.5%,·,?,100µM*,126µM*,-13.6%
CC1CC=CC2C1C(=O)N(Cc1ccccc1)C2c1ccc(-c2ccc(N(C)C)cc2)cc1F (centres undefined),1.9%,5.7,0.2%,-24.7%,·,·,·,·,·
O=c1[nH]c(S)c(/C=C2\C=Nc3ccccc32)s1,0.1%,?,-5.6%,·,5.6%,35.5µM*,126µM*,?,?
O=c1nc2c(O)cccn2c2c1c(=O)[nH]c1ccccc12,2.6%,?,4.4%,-0.2%,24.4%,31.6µM*,4µM*,?,?
CSC1=C(C#N)C(=O)NC(c2ccccc2O)S1 (centres undefined),1.8%,4.0,-6.7%,·,-4.9%,12.6µM*,79.7µM*,43.5%,?
Nc1c(C(=O)O)ccc2c1C(=O)c1ccccc1C2=O,-17.2%,?,?,?,153.2%,?,·,·,·
CCN1CCN(c2nc3c(C)cccn3c(=O)c2/C=C(\C#N)C(=O)NCCOC)CC1,·,-5.4,·,-1.7%,·,31.6µM*,8.4%,5.1%,41.7%
COc1ccc(-c2nn(-c3ccccc3)cc2/C=C/C(=O)OCC(=O)Nc2ccc(C#N)cc2)cc1,3.0%,5.9,-1.0%,?,4.1%,?,67.7%,?,5.3%
O=C1C(Cl)=C(NS(=O)(=O)c2ccc([N+](=O)[O-])cc2)C(=O)c2ccccc21,7.4%,-2.2,-2.5%,·,-3.5%,50.1µM*,56.5µM*,100µM*,76.9µM*
